Test results from PubChem BioAssay (Tox21).
“And” between values parts separate entries of the source, which are not always exact repeats. Equal values may be shown once. Inconclusive results are not listed. Where a structure was tested more than once in an assay, its records may differ in their call. The source made the active and inactive calls. Calls follow the shape of the dose curve; as a rule, active = well fitted curve in the direction sought with a large enough effect in the repeat runs; inconclusive = weak or mixed curves; inactive = no such curve, though single readings can be large; an effect the other way counts as inactive or inconclusive.

How the values were obtained:
[1] = A CellTox Green Cytotoxicity Assay to monitor cytotoxicity in HEK293 cells - 40 hour (AID 1224871); also: nearly all actives have a fitted effect of over 45% in size; also: potency is read from the fitted curve at half-maximal effect
Summary of the method: (§1)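 Tox21 screen in HEK293: membrane-impermeant cyanine dye fluoresces on binding dead-cell DNA; compound pinned 5 h post-seeding, plates held at 37 C, signal read repeatedly through 40 h.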

[2] = qHTS RealTime-Glo MT Cell Viability Assay in HEK293 cells - 16 hour (AID 1224872); also: top concentration of the series differs between compounds; nearly all actives have a fitted effect of over 50% in size
Summary of the method: (§2)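 Quantitative high-throughput screen of the Tox21 10K library in HEK293: cells and RealTime-Glo reagents plated together, compound added at 5 h, luminescence monitored through 40 h at 37 C.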

[3] = qHTS RealTime-Glo MT Cell Viability Assay in HepG2 cells - 8 hour (AID 1224873); also: nearly all actives have a fitted effect of over 55% in size
Summary of the method: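 HepG2 cells mixed with RealTime-Glo MT reagents (NanoLuc plus cell-permeant prosubstrate) were seeded at 600 cells/well, incubated 5 h at 37 C/5% CO2, then pinned with compounds in DMSO; nonlytic luminescence tracked viability during 40 h treatment.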

[4] = qHTS RealTime-Glo MT Cell Viability Assay in HEK293 cells - 40 hour (AID 1224874); conditions: RealTime-Glo luminescence; max response: stronger effect = lower value; also: nearly all actives have a fitted effect of over 50% in size; also: potency is read from the fitted curve at half-maximal effect
Summary of the method: (§3)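 HEK293 + NanoLuc + prosubstrate, 600 cells/well; 5 h, 37 C/5% CO2; compound 23 nL in DMSO by pintool; 37 C; luminescence read at 0, 8, 16, 24, 32 and 40 h time points.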

[5] = A CellTox Green Cytotoxicity Assay to monitor cytotoxicity in HEK293 cells - 24 hour (AID 1224875); also: series mostly up to about 77 µM; nearly all actives have a fitted effect of over 45% in size
Summary of the method: as §1

[6] = A CellTox Green Cytotoxicity Assay to monitor cytotoxicity in HepG2 cells - 16 hour (AID 1224876); also: nearly all actives have a fitted effect of over 45% in size
Summary of the method: (§4)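 Measurements at 0, 8, 16, 24, 32 and 40 h of treatment captured CellTox Green fluorescence in HepG2 cells that had been co-plated with reagent and preincubated 5 h at 37 C/5% CO2.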

[7] = qHTS RealTime-Glo MT Cell Viability Assay in HepG2 cells - 32 hour (AID 1224877); also: nearly all actives have a fitted effect of over 55% in size; also: potency is read from the fitted curve at half-maximal effect
Summary of the method: (§5)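 Compound treatment began 5 h after plating HepG2 cells (600/well) with NanoLuc luciferase and prosubstrate. Plates stayed at 37 C for 40 h; luminescence was captured at six time points, 0 h through 40 h.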

[8] = A CellTox Green Cytotoxicity Assay to monitor cytotoxicity in HepG2 cells - 24 hour (AID 1224878); also: nearly all actives have a fitted effect of over 45% in size; also: potency is read from the fitted curve at half-maximal effect
Summary of the method: as §4

[9] = A CellTox Green Cytotoxicity Assay to monitor cytotoxicity in HepG2 cells - 40 hour (AID 1224879); also: nearly all actives have a fitted effect of over 40% in size; also: potency is read from the fitted curve at half-maximal effect
Summary of the method: as §4

[10] = qHTS RealTime-Glo MT Cell Viability Assay in HEK293 cells - 0 hour (AID 1224880)
Summary of the method: as §3

[11] = A CellTox Green Cytotoxicity Assay to monitor cytotoxicity in HEK293 cells - 32 hour (AID 1224881); also: nearly all actives have a fitted effect of over 40% in size
Summary of the method: as §1

[12] = A CellTox Green Cytotoxicity Assay to monitor cytotoxicity in HepG2 cells - 32 hour (AID 1224883); also: nearly all actives have a fitted effect of over 50% in size; also: potency is read from the fitted curve at half-maximal effect
Summary of the method: as §4

[13] = A CellTox Green Cytotoxicity Assay to monitor cytotoxicity in HEK293 cells - 8 hour (AID 1224884); also: nearly all actives have a fitted effect of over 35% in size
Summary of the method: as §1

[14] = qHTS RealTime-Glo MT Cell Viability Assay in HepG2 cells - 16 hour (AID 1224885); also: nearly all actives have a fitted effect of over 50% in size
Summary of the method: as §5

[15] = qHTS RealTime-Glo MT Cell Viability Assay in HEK293 cells - 24 hour (AID 1224886)
Summary of the method: as §2

[16] = qHTS RealTime-Glo MT Cell Viability Assay in HEK293 cells - 8 hour (AID 1224887)
Summary of the method: as §3

[17] = A CellTox Green Cytotoxicity Assay to monitor cytotoxicity in HEK293 cells - 16 hour (AID 1224888); also: nearly all actives have a fitted effect of over 35% in size
Summary of the method: as §1

[18] = qHTS RealTime-Glo MT Cell Viability Assay in HepG2 cells - 0 hour (AID 1224889); also: nearly all actives have a fitted effect of over 50% in size
Summary of the method: as §5

[19] = A CellTox Green Cytotoxicity Assay to monitor cytotoxicity in HepG2 cells - 8 hour (AID 1224890); also: nearly all actives have a fitted effect of over 45% in size
Summary of the method: as §4

[20] = A CellTox Green Cytotoxicity Assay to monitor cytotoxicity in HepG2 cells - 0 hour (AID 1224882); also: nearly all actives have a fitted effect of over 35% in size
Summary of the method: as §4
% is scaled to controls: 0 for no effect and ±100 for the full control effect.

Cc1ccc(N)c([N+](=O)[O-])c1
inactive: Potency [1] | Potency [2] | Potency [3] | max response [4] 2.67% and 2.77% | Potency [5] | Potency [6] | Potency [7] | Potency [8] | Potency [9] | Potency [10] | Potency [11] | Potency [12] | Potency [13] | Potency [14] | Potency [15] | Potency [16] | Potency [17] | Potency [18] | Potency [19]

O=Cc1ccccc1C=O
24.5 µM (active) and inactive: Potency [8]
21.9 µM (active) and inactive: Potency [9] | Potency [12]
inactive: Potency [1] | Potency [2] | Potency [3] | max response [4] 0.419% | Potency [5] | Potency [6] | Potency [7] | Potency [10] | Potency [20] | Potency [13] | Potency [14] | Potency [15] | Potency [16] | Potency [17] | Potency [18] | Potency [19]

C1COCCN1
inactive: Potency [1] | Potency [2] | Potency [3] | max response [4] -0.365% and -12.5% and 10.6% | Potency [5] | Potency [6] | Potency [7] | Potency [8] | Potency [9] | Potency [10] | Potency [11] | Potency [13] | Potency [14] | Potency [15] | Potency [16] | Potency [17] | Potency [18] | Potency [19]

CC(C)[N+](C)(CCOC(=O)C1c2ccccc2Oc2ccccc21)C(C)C
inactive: Potency [1] | Potency [2] | Potency [3] | max response [4] -23.6% and -15.1% | Potency [5] | Potency [6] | Potency [7] | Potency [8] | Potency [9] | Potency [10] | Potency [11] | Potency [20] | Potency [12] | Potency [13] | Potency [15] | Potency [16] | Potency [17] | Potency [18] | Potency [19]

C=CCOC(=O)C(=C)C
inactive: Potency [1] | Potency [2] | Potency [3] | max response [4] 2.76% and 2.11% | Potency [5] | Potency [6] | Potency [7] | Potency [8] | Potency [9] | Potency [10] | Potency [11] | Potency [20] | Potency [13] | Potency [14] | Potency [15] | Potency [16] | Potency [17] | Potency [18] | Potency [19]

O=[Se](O)O
inactive: cytotoxicity increase [1] -7.57% [at 15.8 µM] | Potency [2] | Potency [5] | Potency [6] | activity change, negative = cytotoxic [7] -0.276% [at 15.8 µM] | cytotoxicity [8] 4.65% [at 15.8 µM] | cytotoxicity increase [9] 15.7% [at 15.8 µM] | Potency [10] | Potency [20] | Potency [13] | activity change, negative = cytotoxicity [15] -26.2% [at 15.8 µM] | Potency [17] | Potency [18] | Potency [19]
active: Potency [1] 30.9 µM | Potency [4] 17.4 µM | Potency [9] 24.6 µM

CC(=O)OC(C)C
inactive: Potency [1] | Potency [2] | Potency [3] | max response [4] -9.76% and -7.44% | Potency [5] | Potency [6] | Potency [7] | Potency [8] | Potency [9] | Potency [10] | Potency [11] | Potency [12] | Potency [13] | Potency [15] | Potency [16] | Potency [17] | Potency [18] | Potency [19]

COCCOCCOCCO
inactive: Potency [1] | Potency [2] | Potency [3] | max response [4] 4.57% and 6.41% | Potency [5] | Potency [6] | Potency [7] | Potency [8] | Potency [9] | Potency [10] | Potency [11] | Potency [20] | Potency [12] | Potency [13] | Potency [14] | Potency [15] | Potency [16] | Potency [17] | Potency [18] | Potency [19]

C=C[C@@]1(C)CC(=O)[C@]2(O)[C@@]3(C)[C@@H](O)CCC(C)(C)[C@@H]3[C@H](O)[C@H](OC(C)=O)[C@@]2(C)O1
inactive: Potency [1] | Potency [2] | Potency [3] | max response [4] -11.8% | Potency [5] | Potency [6] | Potency [7] | Potency [8] | Potency [9] | Potency [10] | Potency [11] | Potency [20] | Potency [12] | Potency [13] | Potency [14] | Potency [15] | Potency [16] | Potency [17] | Potency [18] | Potency [19]

Nc1ccc2c(c1)C(=O)c1ccccc1C2=O
30.3 µM (active) and inactive: Potency [1]
inactive: Potency [2] | Potency [3] | max response [4] -23.1% and -12.6% | Potency [5] | Potency [6] | Potency [7] | Potency [8] | Potency [9] | Potency [10] | Potency [11] | Potency [13] | Potency [14] | Potency [15] | Potency [16] | Potency [17] | Potency [18] | Potency [19]

[Na+]
inactive and 49 µM (active): Potency [7]
inactive: Potency [1] | Potency [2] | Potency [3] | max response [4] 3.11% and 3.69% | Potency [5] | Potency [6] | Potency [8] | Potency [9] | Potency [10] | Potency [11] | Potency [19]

CC(=O)Oc1c(C)c(C)c2c(c1C)CC[C@@](C)(CCC[C@H](C)CCC[C@H](C)CCCC(C)C)O2
inactive: Potency [1] | Potency [2] | Potency [3] | max response [4] 0.83% and -4.95% | Potency [5] | Potency [6] | Potency [7] | Potency [8] | Potency [9] | Potency [10] | Potency [11] | Potency [20] | Potency [13] | Potency [15] | Potency [16] | Potency [17] | Potency [18] | Potency [19]
